GoLoco inh red = inhibitors of human Gai1-RGS12 GoLoco interaction (red fluorophore); P63096; Gai1:RGS12 GoLoco peptide FP, rhodamine, 10 min; Potency, µM (highest dose often 61.6 µM), without a hit: top-dose activity, negative = inhibition, usual class: inhibitors; actives 0.44% (n = 230,000); AID 880; active = well fitted inhibition curve with a large enough effect, not every such curve was filed as active; inactive = no such curve, though single readings can be large or run the other way; note: potency is the fitted concentration of half-maximal effect; nearly all actives have a fitted effect of over 30% in size
NPSR antag = neuropeptide S receptor (human) antagonism, cAMP; Q6W5P4; CHO-NPSR cells, cAMP TR-FRET, antagonist mode; Potency, µM (doses to about 38.3 µM), without a hit: at the highest dose activity change, negative = inhibition, hits mostly inhibitors; actives 1% (n = 220,000); AID 1461; note: potency is the fitted concentration of half-maximal effect; nearly all actives have a fitted effect of over 50% in size
JMJD2E inh = blocks human JMJD2E demethylase activity; B2RXH2; JMJD2E catalytic domain, FDH-coupled NADH fluorescence (FDH is formaldehyde dehydrogenase); Potency, µM (highest dose often 57.1 µM), for inactives: at the top dose activity change, negative = inhibition, usual class: inhibitors; actives 1.6% (n = 230,000); AID 2147; active = well fitted inhibition curve with a large enough effect, not every such curve was filed as active; inconclusive = small, poorly fitted or top-dose-only effect, or another doubt; inactive = no such curve, though single readings can be large or run the other way;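 note: potency is the fitted concentration of half-maximal effect; 0% = wells with enzyme and -100% = buffer wells without enzyme; nearly all actives have a fitted effect of over 50% in size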
Coupling enz = counter-screen for Giardia aldolase inhibitors: coupling enzyme system | coupling enzyme system counterscreen, AmpLite Red fluorescence | activity change, negative = inhibition, % at 58.2 µM, hits read low | actives 0.67% (n = 290,000); in the data active = activity change below about -30%
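Final compound at 57.5 uM, incubated 10 min at RT with coupling enzyme reagent (glyceraldehyde-3-phosphate), then 20 min with substrate and AmpLite Red detection. Fluorescence read at 525/598 nm; tests interference with the coupling assay, not aldolase inhibition.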
ALDH1A1 block = ALDH1A1 (human) enzyme inhibition | actives 7.3% (n = 220,000) | Potency, µM (top dose mostly 75.3 µM), without a hit: at the highest dose activity, negative = inhibition, actives largely listed as inhibitors | Purified ALDH1A1, NADH fluorescence, propionaldehyde substrate | P00352; active = well fitted inhibition curve with a large enough effect, not every such curve was filed as active; inconclusive = small, poorly fitted or top-dose-only effect, or another doubt; inactive = no such curve, though single readings can be large or run the other way;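 note: potency is the fitted concentration of half-maximal effect; plate controls were no enzyme wells and a reference inhibitor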
Target sequence (P00352 whole entry, looked up): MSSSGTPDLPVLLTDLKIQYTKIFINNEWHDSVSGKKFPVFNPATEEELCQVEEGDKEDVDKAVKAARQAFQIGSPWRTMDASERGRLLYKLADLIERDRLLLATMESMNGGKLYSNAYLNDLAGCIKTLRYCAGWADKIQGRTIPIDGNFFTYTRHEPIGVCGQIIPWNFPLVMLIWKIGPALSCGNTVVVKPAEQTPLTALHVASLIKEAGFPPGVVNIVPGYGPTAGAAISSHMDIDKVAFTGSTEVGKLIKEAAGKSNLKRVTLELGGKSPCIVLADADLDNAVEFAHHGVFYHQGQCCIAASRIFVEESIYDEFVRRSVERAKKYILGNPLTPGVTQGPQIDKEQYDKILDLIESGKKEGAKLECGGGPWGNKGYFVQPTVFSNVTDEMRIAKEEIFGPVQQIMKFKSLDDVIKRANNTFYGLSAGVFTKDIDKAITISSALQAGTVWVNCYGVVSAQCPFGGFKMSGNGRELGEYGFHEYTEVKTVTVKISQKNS
Sfp inh = Sfp phosphopantetheinyl transferase inhibition. AID 1490. Biochemical Sfp PPTase activity, qHTS. Potency, µM, inactives show largest response in the series, negative = inhibition, actives largely listed as inhibitors. Q9F4F7. actives 3.5% (n = 310,000);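 note: the enzyme is Sfp with the accession as filed and its product quenches rhodamine fluorescence; potency is the fitted concentration of half-maximal effect; 0% = enzyme reaction without inhibitor and -100% = no enzyme wells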
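After 15 min at room temperature with compound, 15 nM Sfp received 5 uM rhodamine-CoA plus 12.5 uM BHQ-2-ybbR (50 mM Hepes pH 7.6, 10 mM MgCl2). Rate came from the fluorescence difference over 30 min, ex 525/em 598 nm.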
An asterisk follows results filed as active; ? = inconclusive; nt = not tested or not shown; [ ] = dose if it differs, or a comment. A selection: hits, their analogues and other compounds. The true share with any hit is near 8.5%. Unless noted, calls come from the whole dose curve; as a rule, active = well fitted curve in the direction sought with a large enough effect; inconclusive = small, poorly fitted or top-dose-only effect, or another doubt; inactive = no such curve, though single readings can be large; an effect the other way counts as inactive or inconclusive. Unless noted, % is set by controls: 0 for no effect and ±100 for the full control effect.

SMILES | GoLoco inh red | NPSR antag | JMJD2E inh | Coupling enz | ALDH1A1 block | Sfp inh
CC(=O)c1cc(CC(=O)N2CCc3c([nH]c4ccccc34)C2c2ccccn2)cs1 (stereo not drawn) | 4.0% | 41.8% | ? | 5.1 | -4.6% | 20µM*
COc1ccc(C(=O)Oc2cc(C)c(CN3CCOCC3)cc2C)cc1OC | nt | nt | nt | -0.7 | nt | 27.8%
Cc1ccc(O)c(CO)n1 | -1.8% | -20.4% | ? | 3.3 | ? | 3.0%
S=C(NCCc1ccccc1)NC1CCCCCC1 | 4.8% | -8.6%[46.1 µM] | 1.5% | -0.6 | -5.3% | -1.4%
Cc1ccnc(NS(=O)(=O)c2ccc(-n3cccn3)cc2)c1 | nt | nt | nt | -0.5 | nt | 11.8%
O=C(CN1CCC(NC(=O)Nc2ccccc2)CC1)Nc1ccc([N+](=O)[O-])cc1 | nt | nt | nt | 0.5 | nt | -2.2%
Cc1cc(C(=O)COC(=O)c2cc(O)c3ccccc3c2O)c(C)n1CC1CCCO1 (stereo not drawn) | -7.9% | -11.3% | 28.2µM* | -46.0* | 28.2µM* | 79.4µM*
C[C@H]1COC(=O)O1 | nt | nt | nt | -2.9 | nt | 31.5%
Oc1ccccc1N=Cc1ccc[nH]1 | 8.6% | -17.4%[46.1 µM] | -16.3% | -16.4 | -5.5% | 25.1µM*
O=C(N/N=C/c1cc2c(cc1Cl)OCO2)c1cc(-c2ccccc2)n[nH]1 | nt | nt | nt | nt | nt | 15.0%
O=C(CSc1nnc(CNC(=O)c2ccccc2F)o1)NC1CCCCC1 | nt | nt | nt | nt | nt | 3.1%
COc1ccc(C2CC(=O)C3=C(C2)Nc2ccccc2N(C(=O)C2CC2)C3c2cccnc2)cc1OC (stereo not drawn) | -1.4% | -8.3%[46.1 µM] | -10.1% | 0.5 | 14.1µM* | -22.8%
O=C1CCN2C=Nc3cccc4ccc1c2c34 | -0.8% | -14.0%[46.1 µM] | ? | -30.5* | -11.7% | 12.4%
Cc1ccc(C)n1CCN1CCN(CC(=O)Nc2ccc(S(N)(=O)=O)cc2)CC1 | 4.9% | 3.9%[46.1 µM] | -0.8% | 1.7 | 25.1µM* | -3.0%
Cc1ccc(N(Cc2ccccc2)C(=O)CN2C(=O)NC3(CCCC3)C2=O)cc1 | nt | nt | nt | -0.8 | nt | 2.6%
S=C(Nc1ccc2c(c1)OCCO2)Nc1ccc2c(c1)OCO2 | 6.1% | 8.2% | -10.3% | -8.5 | 22.4µM* | -12.8%
CSC(SC)=C(C#N)C(=O)c1ccccc1 | -4.5% | ? | -26.0% | -2.7 | 22.4µM* | 7.94µM*
CCOC(=O)/C(=C\c1ccc(Cl)cc1)c1nc2sc(C)c(C)c2c(=O)[nH]1 | -5.8% | 7.94µM* | 7.5% | 1.9 | 25.1µM* | 39.8µM*
O=C(N/N=C/c1cc([N+](=O)[O-])ccc1O)C1CCCCC1 | -11.7% | -5.2% | 7.08µM* | 3.2 | -15.1% | 22.0%
CCOc1cccc(CNc2ccc(O)cc2)c1OCc1ccccc1Cl | -26.8% | -56.5% | -0.3% | 1.3 | ? | -13.2%
Cc1ccc(C)c2[nH]c(=O)c(CN(Cc3ccco3)C(=S)NCC3CCCO3)cc12 (stereo not drawn) | 24.6% | 45.3% | ? | 1.4 | 20µM* | -17.6%
O=C(NC1CCCCC1)C(=S)N1CCOCC1 | 1.4% | 6.6% | -1.3% | -1.7 | 23.8µM* | 50.1µM*
CC(CCc1ccccc1)NC(=O)COC(=O)c1ccc(NC(=O)CC#N)cc1 (stereo not drawn) | nt | nt | nt | -1.2 | nt | 15.1%
COc1cc(NC(=O)c2nnn(Cc3ccc(SC)cc3)c2N)cc(OC)c1 | -2.7% | -29.4%[46.1 µM] | 9.2% | -2.1 | 7.94µM* | 4.8%
Cc1nn(-c2ccccc2)c(Cl)c1C(=O)Nc1nnc(C2CCCCC2)s1 | 1.3% | -17.4%[46.1 µM] | -0.4% | 8.6 | 3.98µM* | 10.0%
Cc1ccc2sc(-c3ccc(NC(=O)CCN4C(=O)c5ccccc5C4=O)cc3)nc2c1 | 9.0% | -44.3% | ? | 2.7 | 6.9% | 11.0%
CCOC(=O)c1cc(CC)sc1NC(=O)CSc1nc2ccccc2c(=O)n1Cc1ccco1 | 5.7% | -28.3% | ? | 0.4 | 3.5% | -2.5%
N#CC1=C2SCC(O)(c3ccccc3)N2C(=O)CC1c1ccccc1 (stereo not drawn) | 105.1% | 5.3%[7.67 µM] | -4.4% | -6.1 | ? | 56.2µM*
COC(=O)c1sccc1NC(=O)COc1ccc(Cl)cc1Cl | 16.3% | -4.3% | -10.4% | 4.1 | -7.2% | -3.3%
CCCc1ccc(-c2c(C)sc(N)c2C#N)cc1 | 41.5% | ? | -15.8% | -10.6 | 20µM* | 35.5µM*

Source: PubChem BioAssay
